Source: the supplement of paper PMC9950053
Where a name gives a salt, the structure may show the parent alone.

The compounds below were run on Danio rerio larvae (5 dpf) (assay: habituation (activity change first vs second 5 min of 1-s interval sound, period 17) minus DMSO control (percentage points); higher = larger habituation measure than DMSO larvae). Conditions: 10 µM; exposure time: 3 h pre-incubation + 3 h imaging.
Experimental: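 Wild-type 5 dpf zebrafish larvae (n=48 per drug, 96-well plates, 28.5 °C) were exposed to Tocris FDA-approved library compounds at 10 µM (0.1% DMSO) for 3 h before and 3 h during imaging. Images were taken every 6 s during visual (moving coloured lines) and acoustic stimuli, and larvae were tracked with the DeepLabCut-based Z-LaP Tracker. Each behavioural measure is the treated-group mean minus the DMSO vehicle control mean (n=844), in percentage points. This mapping covers compounds with 4-character plate codes.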

SMILES | habituation
CC(C)c1nc(CN(C)C(=O)N[C@H](C(=O)N[C@@H](Cc2ccccc2)C[C@H](O)[C@H](Cc2ccccc2)NC(=O)OCc2cncs2)C(C)C)cs1 [Ritonavir] | -0.524
CCCCC1=NC2(CCCC2)C(=O)N1Cc1ccc(-c2ccccc2-c2nnn[nH]2)cc1 [Irbesartan] | -1.18
C[C@]12CC[C@@H]3c4ccc(O)cc4C[C@@H](CCCCCCCCC[S+]([O-])CCCC(F)(F)C(F)(F)F)[C@H]3[C@@H]1CC[C@@H]2O (stereo not given in full) | -2.02
CN1CCN(CCCN2c3ccccc3Sc3ccc(Cl)cc32)CC1 [Prochlorperazine dimaleate] | -8.1
N[C@@H]1[C@H]2CN(c3nc4c(cc3F)c(=O)c(C(=O)O)cn4-c3ccc(F)cc3F)C[C@@H]12 [Trovafloxacin mesylate] | -4.07
CN(CCOc1ccc(NS(C)(=O)=O)cc1)CCc1ccc(NS(C)(=O)=O)cc1 [Dofetilide] | 5.62
Cc1c(-c2ccc(O)cc2)n(Cc2ccc(OCCN3CCCCCC3)cc2)c2ccc(O)cc12 [Bazedoxifene acetate] | 0.95
NC(=O)c1ncn([C@@H]2O[C@H](CO)[C@@H](O)[C@H]2O)n1 [Ribavirin] | 0.859
Nc1nc2c(ncn2COCCO)c(=O)[nH]1 [Acyclovir] | 2.18
CC1(C)O[C@@H]2[C@@H](CO[C@@]3(COS(N)(=O)=O)OC(C)(C)O[C@@H]23)O1 [Topiramate] | -1.06
COc1cc2nc(N3CCN(C(=O)c4ccco4)CC3)nc(N)c2cc1OC [Prazosin hydrochloride] | 0.443
OCCN(CCO)c1nc(N2CCCCC2)c2nc(N(CCO)CCO)nc(N3CCCCC3)c2n1 [Dipyridamole] | 5.96
COc1ccccc1OCCNCC(O)COc1cccc2[nH]c3ccccc3c12 (stereo not given) [Carvedilol] | -0.0437
CCOC(=O)[C@H](CCc1ccccc1)N[C@@H](C)C(=O)N1[C@H](C(=O)O)C[C@@H]2CCC[C@@H]21 [Ramipril] | 0.42
CCOC(=O)C1=C(C)NC(C)=C(C(=O)OC)C1c1cccc(Cl)c1Cl (stereo not given) [Felodipine] | -11.4
CN(C)CCC[C@@]1(c2ccc(F)cc2)OCc2cc(C#N)ccc21 [Escitalopram oxalate] | -6.32
CC[C@H](C)C(=O)O[C@H]1C[C@@H](C)C=C2C=C[C@H](C)[C@H](CC[C@@H]3C[C@@H](O)CC(=O)O3)[C@H]21 [Lovastatin] | -2.11
CCOC(=O)N1CCC(=C2c3ccc(Cl)cc3CCc3cccnc32)CC1 [Loratidine] | -7.35
COc1ccc([C@@H]2Sc3ccccc3N(CCN(C)C)C(=O)[C@@H]2OC(C)=O)cc1 [Diltiazem hydrochloride] | -0.219
CC(C)(C)NC(=O)[C@@H]1C[C@@H]2CCCC[C@@H]2CN1C[C@@H](O)[C@H](Cc1ccccc1)NC(=O)[C@H](CC(N)=O)NC(=O)c1ccc2ccccc2n1 [Saquinavir mesylate] | -0.527

SMILES | habituation
OC(CNCC(O)C1CCc2cc(F)ccc2O1)C1CCc2cc(F)ccc2O1 (stereo not given) [Nebivolol hydrochloride] | -10.1
CCCN(CCc1cccs1)[C@H]1CCc2c(O)cccc2C1 [Rotigotine hydrochloride] | -11.4
NS(=O)(=O)c1cc(C(=O)O)c(NCc2ccco2)cc1Cl [Furosemide] | 2.23
CC(=O)Oc1ccccc1C(=O)O [Aspirin] | -4.51
Nc1nc(NC2CC2)c2ncn([C@H]3C=C[C@@H](CO)C3)c2n1 [Abacavir hemisulfate] | 3.13
CCCc1nc2c(C)cc(-c3nc4ccccc4n3C)cc2n1Cc1ccc(-c2ccccc2C(=O)O)cc1 [Telmisartan] | -1.73
Cc1cn([C@H]2C=C[C@@H](CO)O2)c(=O)[nH]c1=O [Stavudine] | -0.444
Cc1nc(Nc2ncc(C(=O)Nc3c(C)cccc3Cl)s2)cc(N2CCN(CCO)CC2)n1 [Dasatinib] | -0.804
COc1c(C)c2c(c(O)c1C/C=C(\C)CCC(=O)O)C(=O)OC2 [Mycophenolic acid] | 1.82
CCOc1ccccc1OCCN[C@H](C)Cc1ccc(OC)c(S(N)(=O)=O)c1 [Tamsulosin hydrochloride] | 1.59
CCN(CC)CCNC(=O)c1c(C)[nH]c(/C=C2\C(=O)Nc3ccc(F)cc32)c1C [Sunitinib malate] | 5.06
COc1cc(Nc2c(C#N)cnc3cc(OCCCN4CCN(C)CC4)c(OC)cc23)c(Cl)cc1Cl [Bosutinib] | 1.4
CC/C(=C(\c1ccccc1)c1ccc(OCCN(C)C)cc1)c1ccccc1 [Tamoxifen citrate] | -7.1
COc1ccc(Cl)cc1C(=O)NCCc1ccc(S(=O)(=O)NC(=O)NC2CCCCC2)cc1 [Glibenclamide] | 0.59
CN(CCOc1ccc(CC2SC(=O)NC2=O)cc1)c1ccccn1 (stereo not given) [Rosiglitazone] | 2.04
CCCCNc1cc(C(=O)O)cc(S(N)(=O)=O)c1Oc1ccccc1 [Bumetanide] | -0.555
Nc1nc(F)nc2c1ncn2[C@@H]1O[C@H](CO)[C@@H](O)[C@@H]1O [Fludarabine] | -0.666
O=C(O)CCCc1ccccc1 [Sodium 4-Phenylbutyrate] | -2.16
COc1c(C)c2c(c(O)c1C/C=C(\C)CCC(=O)OCCN1CCOCC1)C(=O)OC2 [Mycophenolate mofetil] | 4.4
C=CC(=O)N1CCC[C@@H](n2nc(-c3ccc(Oc4ccccc4)cc3)c3c(N)ncnc32)C1 [Ibrutinib] | -7.32
